Hits are enriched below; roughly 12% of the tested compounds scored in any of these assays.
SARS PLpro yeast – qHTS of Yeast-based Assay for SARS-CoV PLP; S. cerevisiae expressing SARS-CoV PLpro, growth rescue; Potency, µM (top dose mostly 32.9 µM), for the others: at the highest dose activity, positive = growth rescue, usual class: activators; 330,000 compounds, 0.19% hits; AID 485353, 2010; calls by dose curve; further: 0% is about no effect; nearly all actives have a fitted effect of over 55% in size
AMA1 RON2 block – qHTS for Inhibitors of AMA1-RON; Towards Development of Antimalarial Drug Lead: Primary Screen | Plasmodium falciparum AMA1 (3D7) - RON2 peptide interaction | AlphaScreen AMA1-biotinylated RON2 peptide binding | Potency, µM (highest dose often 58.2 µM), for inactives: at the top dose activity change, negative = inhibition, most hits filed as inhibitors | 360,000 compounds, 0.2% hits | AID 720542, 2013;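 further: 0% = vehicle wells and -100% = peptide control; nearly all actives have a fitted effect of over 45% in size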
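AMA1 (3D7) with his tag at 25 nM final met compounds first, then biotinylated RON2 peptide at 25 nM; detection used donor plus acceptor beads, 10 µg/mL apiece, read by AlphaScreen after 30 min at room temperature.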
Pf growth 96h – Primary qHTS for delayed death inhibitors of the malarial parasite plastid, 96 hour incubation. 320,000 compounds, 6.9% hits. AID 504834, 2011. P. falciparum luciferase reporter growth, 96 h. Potency, µM (titrated, usually from 28.7 µM), for the others: at the top dose activity change, negative = inhibition, hits mostly inhibitors; further: on the % scale 0 is the no-effect control and ±100 the full control effect
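Luminescence readout: decreased luciferase signal marks inhibited growth of reporter-expressing P. falciparum in infected red cells (2% hematocrit, 0.05% parasitemia final), exposed to compound two generations (96 h, 37 C, 5% CO2).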
Pf growth 48h – Primary qHTS for delayed death inhibitors of the malarial parasite plastid, 48 hour incubation. P. falciparum luciferase growth in erythrocytes, 48 h. Potency, µM (top dose mostly 28.7 µM), inactives show at the highest dose activity change, negative = inhibition, hits mostly inhibitors. 310,000 compounds, 5.9% hits. AID 504832, 2011; further: on the % scale 0 is the no-effect control and ±100 the full control effect
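Read-out is firefly luciferase luminescence from an integrated reporter in P. falciparum, so falling signal marks reduced parasite growth. Infected erythrocytes were at 2% hematocrit and 0.1% parasitemia (final) in Albumax-supplemented RPMI 1640.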
NS1 function inh – qHTS Assay for Inhibitors of Influenza NS1 Protein Function | Potency, µM (series often up to 46.1 µM), for inactives: at the highest dose activity, positive = more growth | 270,000 compounds, 0.4% hits | AID 2326, 2010; calls by dose curve; further: actives are rising curves; nearly all actives have a fitted effect of over 50% in size
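A cell-based growth assay was used: compounds that relieve NS1-induced slow growth of budding yeast raise OD600. Assay medium was yeast nitrogen base with ammonium sulphate and -URA supplement, pH 6.0, with 2% galactose.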
HCV inh – qHTS Assay for Inhibitors of Hepatitis C Virus (HCV); Huh7.5.1 HCVcc-Cre infection, luciferase reporter, 44 h; Potency, µM (series often up to 41.8 µM), without a hit: at the highest dose activity change, negative = inhibition, usual class: inhibitors; 340,000 compounds, 3.4% hits; further: on the % scale 0 is the no-effect control and ±100 the full control effect
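Infectious HCVcc-Cre (~0.5 moi) was added to cells just after compound, with cells seeded 4 h earlier at 1,000 per well. Luciferase activity after 44 h culture reported infection; substrate was incubated 15 min at room temperature before reading.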
* = called active by the depositor; ! = not active in a repeat; [ ] = remark or other dose. Unless noted, the call rests on the fitted dose curve; in most records, active means well fitted curve in the direction sought with a large enough effect; inconclusive means small, poorly fitted or top-dose-only effect, or another doubt; inactive means no such curve, though single readings can be large; an effect the other way counts as inactive or inconclusive. Potency means the concentration at half of the fitted maximal effect.

For Cc1ccc(-n2c(Cc3cccn3C)nnc2SCC(=O)NCc2ccco2)cc1 the results were SARS PLpro yeast 0%, AMA1 RON2 block 4%, Pf growth 96h 45%, Pf growth 48h 8.3µM*, NS1 function inh inconclusive and HCV inh 19%.
Oc1ccc(Cl)cc1 was read as SARS PLpro yeast 0%, AMA1 RON2 block 3%, Pf growth 96h -16%, Pf growth 48h -1% and HCV inh 44%.
For COc1ccc2c(c1)[nH]c1c(N3CCSCC3)ncnc12 the results were SARS PLpro yeast -2%, AMA1 RON2 block -1%, Pf growth 96h 6.6µM*, Pf growth 48h 4.7µM*, NS1 function inh -5% and HCV inh -82%.
Screening COc1ccc(C(CNC(=O)c2ccc(-c3ccccc3Cl)o2)N2CCOCC2)cc1 (centres undefined) returned SARS PLpro yeast 0%, AMA1 RON2 block -23%, Pf growth 96h inconclusive, Pf growth 48h 15µM* and HCV inh inconclusive.
`COc1ccc(N(CC(=O)NC2CCCCC2C)S(=O)(=O)c2c(C)nn(C)c2C)cc1` (centres undefined) gave SARS PLpro yeast -1%, AMA1 RON2 block -5%, Pf growth 96h inconclusive, Pf growth 48h inconclusive, NS1 function inh 6% and HCV inh -2%.
Screening COCCN(Cc1cn(C)nc1-c1ccccc1F)C(C)C returned SARS PLpro yeast 0%, AMA1 RON2 block 3%, Pf growth 96h 9.3µM*, Pf growth 48h 60%, NS1 function inh 4% and HCV inh 7%.
Screening CCn1nc(NC(=O)c2ccncc2)c2cc3cccc(C)c3nc21 returned SARS PLpro yeast 1%, AMA1 RON2 block 3%, Pf growth 96h 2.1µM*, Pf growth 48h 10%, NS1 function inh -36% and HCV inh inconclusive.
`CN1CCN(c2cccc3c2C(=O)c2ccccc2C3=O)CC1` gave SARS PLpro yeast -18%, AMA1 RON2 block -20%, Pf growth 96h -10%, Pf growth 48h inconclusive, NS1 function inh 5% and HCV inh inconclusive.
C[N+]1(CCCCSc2ccc(O)cc2)CCCCC1 was read as SARS PLpro yeast -4%, AMA1 RON2 block -6%, Pf growth 96h -12%, Pf growth 48h 9.3µM*, NS1 function inh 3% and HCV inh 6%.
For CCc1nc(NC(=O)c2sc(C)nc2C)sc1C(=O)OC the results were SARS PLpro yeast -2%, AMA1 RON2 block 3%, Pf growth 96h inconclusive, Pf growth 48h 11%, NS1 function inh -1% and HCV inh -21%.
For CCOC(=O)c1cc(=O)c2ccc(OCC(=O)Nc3ccc(F)cc3)cc2o1 the results were SARS PLpro yeast 1%, AMA1 RON2 block -3%, Pf growth 96h 70%, Pf growth 48h 54%, NS1 function inh 1% and HCV inh -5%.
O=C(COc1ccc(F)cc1)Nc1ccccc1N1CCOCC1 was read as SARS PLpro yeast 0%, AMA1 RON2 block 6%, Pf growth 96h inconclusive, Pf growth 48h -26% and HCV inh -8%.
Screening Cc1ccc(C(=O)OC(C)C(=O)N(C)C2CCCCC2)cc1S(=O)(=O)N1CCCCC1 (centres undefined) returned SARS PLpro yeast 8%, AMA1 RON2 block -8%, Pf growth 96h inconclusive, Pf growth 48h 12µM* and HCV inh inconclusive.
O=c1cc(N2CCN(c3ccc(F)cc3)CC2)[nH]c(=O)n1C1CCCCC1 was read as SARS PLpro yeast -11%, AMA1 RON2 block 14%, Pf growth 96h 92%, Pf growth 48h -6%, NS1 function inh 3% and HCV inh 28%.
Screening NC(=O)N/N=C/c1cn(-c2ccccc2)nc1-c1cccs1 returned SARS PLpro yeast -2%, AMA1 RON2 block inconclusive, Pf growth 96h inconclusive, Pf growth 48h inconclusive and HCV inh inconclusive.
COc1ccc(NC(=O)CC2CCCCC2)cc1OC was read as SARS PLpro yeast 1%, AMA1 RON2 block inconclusive, Pf growth 96h 2.6µM*, Pf growth 48h 3.3µM*, NS1 function inh -11% and HCV inh -3%.
For CCCn1c(=O)n(C)c(=O)c2c(SCC(=O)Nc3cc(C)on3)nc(C(C)(C)C)nc21 the results were SARS PLpro yeast -4%, AMA1 RON2 block -11%, Pf growth 96h inconclusive, Pf growth 48h 10µM* and HCV inh 10µM*.
`COC(=O)C1=C(c2cccc(OCc3ccccc3)c2)C[C@@H]2CC[C@H]1N2C(=O)NCc1cccc(F)c1` gave SARS PLpro yeast 0%, AMA1 RON2 block -7%, Pf growth 96h inconclusive, Pf growth 48h 8.3µM* and HCV inh -26%.
For Cn1c(C=O)c(C#CC(C)(C)O)c2ccccc21 the results were SARS PLpro yeast 0%, AMA1 RON2 block 6%, Pf growth 96h inconclusive, Pf growth 48h -14% and HCV inh inconclusive.
`CCOc1c2ccc(C(=O)NCCCCc3ccccc3)cc2nn1CC` gave SARS PLpro yeast 20%, AMA1 RON2 block 5%, Pf growth 96h -5%, Pf growth 48h -6%, NS1 function inh -8% and HCV inh 3.5µM*.
For OC(CNC1CCCc2ccccc21)COc1c(Cl)cccc1Cl (centres undefined) the results were SARS PLpro yeast -13%, AMA1 RON2 block 5%, Pf growth 96h 3.3µM*, Pf growth 48h 1.9µM*, NS1 function inh -29% and HCV inh inconclusive.
For O=C(Nc1cnn(C23CC4CC(CC(C4)C2)C3)c1)c1cnn2c(C(F)(F)F)cc(-c3ccco3)nc12 the results were SARS PLpro yeast 5%, AMA1 RON2 block 0%, Pf growth 96h inconclusive, Pf growth 48h -3% and HCV inh 11µM*!.
`CCOC(=O)C1=C(C)NC(C)=C(C(=O)OCC)C1C(=O)OCC(=O)NCc1ccccc1` gave SARS PLpro yeast 2%, AMA1 RON2 block 13% and HCV inh inconclusive.
Screening COc1ccc(OC)c(C(=O)CSc2nnc(Cc3cccs3)n2CCc2ccccc2)c1 returned SARS PLpro yeast 2%, AMA1 RON2 block 11%, Pf growth 96h 13µM*, Pf growth 48h 12µM*, NS1 function inh 3% and HCV inh inconclusive.
CCOC(=O)c1ccc(-n2cnc(-c3ccc([N+](=O)[O-])cc3)c2)cc1 was read as AMA1 RON2 block -3%.
Screening CCOc1ccc(NC(=O)CSc2nccn(-c3ccc4c(c3)OCCO4)c2=O)cc1 returned SARS PLpro yeast 3%, AMA1 RON2 block 4%, Pf growth 96h inconclusive, Pf growth 48h inconclusive and HCV inh -1%.
For O=C(CCl)c1ccc2c(c1)CCN2C(=O)C1CCCCC1 the results were SARS PLpro yeast -7%, AMA1 RON2 block -4%, Pf growth 96h inconclusive, Pf growth 48h inconclusive and HCV inh inconclusive.
